Assay results taken from the supplement of paper PMC10849652.
The full data set covers some 8,800 targets. This sample favours those with a hit. About 0.5% of all pairs of compound and target were hits.

Key:
Test in all cases: log2 fold change, soluble protein after heating vs DMSO (PISA); higher = thermal stabilisation; K562 lysate, 10 uM; active = over 0.2 and 3.5 SD of the protein, either way, in both replicates (recomputed)
erlotinib = compound: C#Cc1cccc(Nc2ncnc3cc(OCCOC)c(OCCOC)cc23)c1 [erlotinib]
In short: (§1)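 K562 pellets were dounce-homogenised in PBS pH 7.4 with 1 mM MgCl2, and the crude extract at 1 mg/mL protein was treated with 10 μM compound for 30 min. Aliquots were heated for 3 min across 48°C-58°C, pooled, and brought to 0.5% NP-40 at 4°C; soluble protein was the supernatant after 21,000xg for 90 min. Soluble protein was quantified by TMTpro 16plex LC-MS/MS with channel sums equalised, and reported as log2 fold change in thermal stability against DMSO controls, with values from duplicates.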

[1] = compound: C/C(=N\NC(=O)C1=CC(=CC=C1)S(=O)(=O)N2CCOCC2)/C3=C(C=CC(=C3)Cl)O
In short: as §1

[2] = compound: C1=CC(=CC=C1C2=NC3=C(N2)C=C(C=C3)C(=O)N)OC4=CC=C(C=C4)Cl
In short: as §1

[3] = compound: C1=CC2=C(C=CC(=C2)/C=C\3/C(=O)NC(=NCC4=CC=CS4)S3)N=C1
In short: as §1

[4] = compound: C1=CC2=NC=CN=C2C=C1/C=C/3\C(=O)NC(=O)S3
In short: as §1

[5] = compound: C1=CC=C(C=C1)C2=NC(=C(N2)C3=CC=NC=C3)C4=CC(=C(C=C4)Cl)O
In short: as §1

[6] = compound: C1=CC=C2C(=C1)C3=NNC4=CC=CC(=C43)C2=O
In short: as §1

[7] = compound: C1CCN(C1)C(=O)NC2=CC=CC(=C2)NC3=NC=C(C(=N3)NCCC4=CN=CN4)Br
In short: as §1

[8] = compound: C1CN(CCC1(CC2=CC=C(C=C2)Cl)N)C3=NC=NC4=C3C=CN4
In short: as §1

IRAK-1-4 Inhibitor I = compound: C1COCCN1CCN2C3=CC=CC=C3N=C2NC(=O)C4=CC(=CC=C4)[N+](=O)[O-] [IRAK-1-4 Inhibitor I]
In short: as §1

ibrutinib = compound: C=CC(=O)N1CCC[C@@H](n2nc(-c3ccc(Oc4ccccc4)cc3)c3c(N)ncnc32)C1 [ibrutinib]
In short: as §1

[9] = compound: CC(=O)c1cnc2ccc(-c3cc(Cl)c(O)c(Cl)c3)nc2c1N[C@H]1CC[C@H](CN(C)C)CC1
In short: as §1

ralimetinib = compound: CC(C)(C)Cn1c(N)nc2ccc(-c3[nH]c(C(C)(C)C)nc3-c3ccc(F)cc3)nc21 [ralimetinib]
In short: as §1

[10] = compound: CC(C)(O)CC(=O)NCCn1ccc2ncnc(Nc3ccc(Oc4cccc(C(F)(F)F)c4)c(Cl)c3)c21
In short: as §1

[11] = compound: CC(C)C1=C2N=C(C=C(N2N=C1)NCC3=CC=CC=C3)NCCCCCCN
In short: as §1

[12] = compound: CC1=C(C(CC(=O)N1)C2=CC=C(C=C2)C(F)(F)F)C(=O)NC3=C(C=C4C(=C3)C=NN4)F
In short: as §1

[13] = compound: CC1=C(C2=C(C=C1)C(=O)C3=CC=CC=C3N2CCCN)C
In short: as §1

[14] = compound: CC1=C(C=C(C=C1)NC(=O)C2=CC(=CC=C2)C(C)(C)C#N)NC3=CC4=C(C=C3)N=CN(C4=O)C
In short: as §1

[15] = compound: CC1=C(C=C(C=C1)NC(=O)C2=CC(=CC=C2)N(C)C)NC(=O)C3=CC=C(C=C3)O
In short: as §1

[16] = compound: CC1=CC=C(C=C1)SC2=C3C=C(SC3=CN=C2)C(=O)N
In short: as §1

Measured: log2 fold change

RALGAPB (UniProt Q86X10)
Chain of UniProt Q86X10 (Q86X10 whole entry, looked up): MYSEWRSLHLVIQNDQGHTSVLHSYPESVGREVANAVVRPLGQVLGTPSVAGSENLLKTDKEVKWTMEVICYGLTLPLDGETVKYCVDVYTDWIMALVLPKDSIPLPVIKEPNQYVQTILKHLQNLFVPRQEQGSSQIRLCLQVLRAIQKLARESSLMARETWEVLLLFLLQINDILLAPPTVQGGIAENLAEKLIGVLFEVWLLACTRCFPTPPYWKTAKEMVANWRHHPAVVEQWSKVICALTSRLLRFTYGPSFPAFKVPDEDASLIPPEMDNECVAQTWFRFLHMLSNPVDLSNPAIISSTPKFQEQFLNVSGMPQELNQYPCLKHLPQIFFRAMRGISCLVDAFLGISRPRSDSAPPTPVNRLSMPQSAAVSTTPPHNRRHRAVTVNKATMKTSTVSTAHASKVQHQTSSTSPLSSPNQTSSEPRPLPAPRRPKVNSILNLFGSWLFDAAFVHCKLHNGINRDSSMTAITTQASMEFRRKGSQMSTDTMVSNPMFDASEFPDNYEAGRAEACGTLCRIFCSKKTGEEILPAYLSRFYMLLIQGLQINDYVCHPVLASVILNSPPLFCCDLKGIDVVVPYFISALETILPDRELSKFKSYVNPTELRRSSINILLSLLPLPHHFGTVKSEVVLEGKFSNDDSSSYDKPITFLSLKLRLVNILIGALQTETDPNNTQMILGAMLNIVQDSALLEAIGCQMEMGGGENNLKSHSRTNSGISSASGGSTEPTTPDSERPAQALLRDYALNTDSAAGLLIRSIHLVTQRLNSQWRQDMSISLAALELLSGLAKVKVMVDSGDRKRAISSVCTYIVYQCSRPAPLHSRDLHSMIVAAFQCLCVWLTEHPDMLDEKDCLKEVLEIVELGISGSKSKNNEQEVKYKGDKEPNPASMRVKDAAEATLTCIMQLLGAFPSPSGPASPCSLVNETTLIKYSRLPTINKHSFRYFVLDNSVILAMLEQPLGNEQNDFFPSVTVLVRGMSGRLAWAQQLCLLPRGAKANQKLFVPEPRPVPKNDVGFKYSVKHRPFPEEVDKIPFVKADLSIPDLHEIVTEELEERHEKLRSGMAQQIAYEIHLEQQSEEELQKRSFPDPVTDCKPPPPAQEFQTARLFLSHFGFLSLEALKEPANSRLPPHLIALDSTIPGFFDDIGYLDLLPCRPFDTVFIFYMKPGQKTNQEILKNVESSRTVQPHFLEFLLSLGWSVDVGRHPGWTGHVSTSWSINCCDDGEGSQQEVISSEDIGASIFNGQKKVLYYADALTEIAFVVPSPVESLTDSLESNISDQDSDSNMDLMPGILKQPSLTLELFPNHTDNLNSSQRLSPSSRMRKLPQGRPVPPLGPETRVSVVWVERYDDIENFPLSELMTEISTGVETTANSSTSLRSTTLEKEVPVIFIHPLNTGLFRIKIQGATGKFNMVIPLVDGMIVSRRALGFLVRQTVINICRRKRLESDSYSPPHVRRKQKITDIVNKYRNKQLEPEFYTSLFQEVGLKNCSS
inactive: erlotinib 0.024 | [1] -0.047 | [2] 0.051 | [3] 0.018 | [4] 0 | [5] -0.038 | [6] -0.074 | [7] -0.008 | [8] 0.049 | IRAK-1-4 Inhibitor I 0.033 | ibrutinib 0.066 | [9] -0.002 | ralimetinib 0.033 | [10] -0.038 | [11] 0.003 | [12] -0.048 | [13] 0.029 | [14] 0.065 | [15] 0.032 | [16] 0.01

RPS18 (UniProt P62269)
inactive: erlotinib -0.021 | [1] -0.088 | [2] -0.007 | [3] -0.006 | [4] -0.004 | [5] -0.012 | [6] -0.007 | [7] 0.005 | [8] 0.004 | IRAK-1-4 Inhibitor I 0.047 | ibrutinib -0.016 | [9] 0.01 | ralimetinib -0.006 | [10] -0.02 | [11] 0.008 | [12] -0.037 | [13] -0.1 | [14] 0 | [15] -0.006 | [16] -0.012

RPS9 (UniProt P46781)
inactive: erlotinib -0.034 | [1] 0.022 | [2] -0.03 | [3] -0.054 | [4] -0.016 | [5] -0.011 | [6] 0.011 | [7] 0.025 | [8] -0.018 | IRAK-1-4 Inhibitor I -0.017 | ibrutinib -0.02 | [9] 0.015 | ralimetinib 0.016 | [10] 0.026 | [11] -0.007 | [12] -0.038 | [13] -0.095 | [14] -0.048 | [15] 0.006 | [16] 0.043

RNF213, A0A0A0MTC1
inactive: erlotinib 0.041 | [1] 0.004 | [2] 0 | [3] 0.042 | [4] 0.015 | [5] 0.021 | [6] -0.045 | [7] -0.005 | [8] 0.047 | IRAK-1-4 Inhibitor I 0.025 | ibrutinib 0.015 | [9] 0.006 | ralimetinib -0.001 | [10] -0.014 | [11] 0.007 | [12] 0.014 | [13] 0.008 | [14] 0.014 | [15] 0.042 | [16] 0.022

SEH1L isoform 1 (UniProt Q96EE3)
inactive: erlotinib -0.008 | [1] 0.082 | [2] -0.001 | [3] -0.023 | [4] 0.014 | [5] -0.015 | [6] -0.012 | [7] -0.025 | [8] 0.026 | IRAK-1-4 Inhibitor I 0.031 | ibrutinib 0.013 | [9] -0.024 | ralimetinib -0.011 | [10] -0.008 | [11] 0.005 | [12] -0.021 | [13] -0.014 | [14] 0.015 | [15] 0.017 | [16] -0.014

RCOR3 isoform 3 (UniProt Q9P2K3)
inactive: erlotinib -0.033 | [1] 0.025 | [2] 0.022 | [3] 0.009 | [4] -0.006 | [5] -0.017 | [6] -0.012 | [7] -0.02 | [8] -0.015 | IRAK-1-4 Inhibitor I -0.015 | ibrutinib -0.009 | [9] -0.03 | ralimetinib 0.014 | [10] -0.004 | [11] 0.011 | [12] 0 | [13] 0.002 | [14] -0.038 | [15] 0.002 | [16] -0.011

RNF113A (UniProt O15541)
Chain of UniProt O15541 (O15541 whole entry, looked up): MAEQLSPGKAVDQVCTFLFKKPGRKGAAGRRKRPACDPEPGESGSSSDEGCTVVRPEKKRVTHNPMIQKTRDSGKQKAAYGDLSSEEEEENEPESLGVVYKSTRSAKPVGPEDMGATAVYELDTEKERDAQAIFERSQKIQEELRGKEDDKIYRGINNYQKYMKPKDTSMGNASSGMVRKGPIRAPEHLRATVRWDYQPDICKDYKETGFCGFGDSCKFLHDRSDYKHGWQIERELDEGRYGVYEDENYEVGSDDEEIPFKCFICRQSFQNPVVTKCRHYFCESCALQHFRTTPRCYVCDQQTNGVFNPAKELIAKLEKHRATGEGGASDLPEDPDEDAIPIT
inactive: erlotinib -0.039 | [1] -0.039 | [2] 0.036 | [3] 0.027 | [4] -0.008 | [5] -0.01 | [6] -0.02 | [7] -0.005 | [8] 0.01 | IRAK-1-4 Inhibitor I 0.02 | ibrutinib 0.009 | [9] -0.003 | ralimetinib 0.005 | [10] -0.049 | [11] 0.111 | [12] 0.015 | [13] -0.038 | [14] 0.024 | [15] 0.017 | [16] -0.03

RPL28 (UniProt P46779)
inactive: erlotinib -0.012 | [1] -0.104 | [2] 0.006 | [3] -0.009 | [4] -0.037 | [5] 0.019 | [6] 0.016 | [7] -0.003 | [8] 0 | IRAK-1-4 Inhibitor I -0.02 | ibrutinib -0.026 | [9] -0.011 | ralimetinib -0.003 | [10] -0.005 | [11] 0.006 | [12] -0.038 | [13] -0.066 | [14] -0.021 | [15] 0.012 | [16] 0.026

RPAP1 (UniProt Q9BWH6)
Chain of UniProt Q9BWH6 (Q9BWH6 whole entry, looked up): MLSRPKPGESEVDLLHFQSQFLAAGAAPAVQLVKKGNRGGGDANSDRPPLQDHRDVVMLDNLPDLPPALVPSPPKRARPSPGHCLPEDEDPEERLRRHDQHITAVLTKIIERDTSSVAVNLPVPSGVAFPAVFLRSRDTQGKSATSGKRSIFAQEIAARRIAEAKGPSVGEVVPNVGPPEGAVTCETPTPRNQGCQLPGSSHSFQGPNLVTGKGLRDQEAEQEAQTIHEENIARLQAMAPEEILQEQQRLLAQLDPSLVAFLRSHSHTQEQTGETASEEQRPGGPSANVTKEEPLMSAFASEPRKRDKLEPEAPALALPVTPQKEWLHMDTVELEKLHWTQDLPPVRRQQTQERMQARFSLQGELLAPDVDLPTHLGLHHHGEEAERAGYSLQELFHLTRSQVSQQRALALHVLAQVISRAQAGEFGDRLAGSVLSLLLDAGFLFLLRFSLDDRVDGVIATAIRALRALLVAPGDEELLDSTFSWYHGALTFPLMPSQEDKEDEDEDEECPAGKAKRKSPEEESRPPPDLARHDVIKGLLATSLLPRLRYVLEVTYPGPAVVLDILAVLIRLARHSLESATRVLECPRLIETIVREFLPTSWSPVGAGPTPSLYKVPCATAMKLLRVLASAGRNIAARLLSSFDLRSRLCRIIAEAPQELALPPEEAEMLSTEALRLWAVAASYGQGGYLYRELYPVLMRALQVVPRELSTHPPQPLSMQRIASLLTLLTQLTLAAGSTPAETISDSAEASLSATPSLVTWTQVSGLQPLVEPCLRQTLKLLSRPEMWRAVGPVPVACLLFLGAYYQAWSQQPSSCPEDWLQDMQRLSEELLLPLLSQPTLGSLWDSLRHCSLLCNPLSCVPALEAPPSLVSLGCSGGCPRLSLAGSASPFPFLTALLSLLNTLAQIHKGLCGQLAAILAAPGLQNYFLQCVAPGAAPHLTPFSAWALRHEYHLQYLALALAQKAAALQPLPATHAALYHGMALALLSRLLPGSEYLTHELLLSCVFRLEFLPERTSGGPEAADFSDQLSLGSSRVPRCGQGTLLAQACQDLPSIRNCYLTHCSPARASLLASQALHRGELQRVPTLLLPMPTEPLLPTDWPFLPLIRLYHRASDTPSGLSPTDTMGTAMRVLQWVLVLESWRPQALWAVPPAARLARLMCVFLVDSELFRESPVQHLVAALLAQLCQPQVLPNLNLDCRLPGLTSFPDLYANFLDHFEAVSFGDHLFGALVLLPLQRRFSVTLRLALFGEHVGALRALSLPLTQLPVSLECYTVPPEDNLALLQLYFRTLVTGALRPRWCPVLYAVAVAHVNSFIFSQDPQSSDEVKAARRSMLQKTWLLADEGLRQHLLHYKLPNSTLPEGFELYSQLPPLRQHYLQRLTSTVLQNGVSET
inactive: erlotinib 0.05 | [1] -0.078 | [2] 0.019 | [3] 0.016 | [4] 0.007 | [5] -0.028 | [6] 0.001 | [7] -0.001 | [8] 0.02 | IRAK-1-4 Inhibitor I 0.005 | ibrutinib -0.016 | [9] 0.049 | ralimetinib 0.02 | [10] -0.015 | [11] -0.037 | [12] 0.011 | [13] -0.002 | [14] -0.013 | [15] 0.007 | [16] -0.033

RBBP7 isoform 2 (UniProt Q16576)
Chain of UniProt Q16576 (Q16576 whole entry, looked up): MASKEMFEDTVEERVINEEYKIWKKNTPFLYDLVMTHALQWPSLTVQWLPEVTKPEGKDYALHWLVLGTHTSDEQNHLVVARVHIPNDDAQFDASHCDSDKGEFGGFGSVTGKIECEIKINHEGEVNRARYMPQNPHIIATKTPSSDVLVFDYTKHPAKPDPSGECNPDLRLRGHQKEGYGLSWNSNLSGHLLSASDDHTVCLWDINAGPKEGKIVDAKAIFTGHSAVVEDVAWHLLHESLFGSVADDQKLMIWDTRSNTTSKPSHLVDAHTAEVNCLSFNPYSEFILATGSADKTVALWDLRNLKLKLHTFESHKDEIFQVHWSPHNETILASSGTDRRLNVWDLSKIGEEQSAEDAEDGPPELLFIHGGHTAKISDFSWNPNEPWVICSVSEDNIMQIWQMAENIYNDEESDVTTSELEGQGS
inactive: erlotinib -0.036 | [1] 0.046 | [2] -0.036 | [3] -0.03 | [4] -0.013 | [5] -0.002 | [6] 0.055 | [7] 0.041 | [8] -0.026 | IRAK-1-4 Inhibitor I -0.006 | ibrutinib 0.016 | [9] 0.043 | ralimetinib 0.062 | [10] 0.042 | [11] -0.028 | [12] -0.029 | [13] 0.011 | [14] -0.002 | [15] -0.001 | [16] 0.034

RAB3IL1 (UniProt Q8TBN0)
inactive: erlotinib -0.026 | [1] 0.005 | [2] -0.021 | [3] 0.024 | [4] -0.05 | [5] 0.053 | [6] -0.038 | [7] -0.013 | [8] -0.003 | IRAK-1-4 Inhibitor I 0.011 | ibrutinib 0.03 | [9] -0.035 | ralimetinib 0.021 | [10] -0.022 | [11] 0.004 | [12] 0.116 | [13] -0.006 | [14] 0.02 | [15] -0.024 | [16] 0.003

RPS6KB1 (UniProt P23443)
Chain of UniProt P23443 (P23443 whole entry, looked up): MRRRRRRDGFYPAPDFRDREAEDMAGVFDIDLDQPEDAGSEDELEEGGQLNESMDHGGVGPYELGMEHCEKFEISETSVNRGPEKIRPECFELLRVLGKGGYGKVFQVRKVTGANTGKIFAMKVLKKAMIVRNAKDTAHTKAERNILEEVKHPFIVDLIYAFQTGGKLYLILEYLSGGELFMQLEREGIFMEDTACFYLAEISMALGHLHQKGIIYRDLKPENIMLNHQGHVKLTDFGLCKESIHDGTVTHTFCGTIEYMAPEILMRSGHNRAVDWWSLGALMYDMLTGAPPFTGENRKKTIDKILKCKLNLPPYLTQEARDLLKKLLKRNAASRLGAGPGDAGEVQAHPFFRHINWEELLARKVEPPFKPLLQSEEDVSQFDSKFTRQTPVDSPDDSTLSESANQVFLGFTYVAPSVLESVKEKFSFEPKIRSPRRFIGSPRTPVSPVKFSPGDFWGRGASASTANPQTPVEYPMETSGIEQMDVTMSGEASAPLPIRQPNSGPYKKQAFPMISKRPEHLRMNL
active: [6] 0.322 | [9] 0.355
inactive: erlotinib -0.017 | [1] -0.018 | [2] -0.034 | [3] 0.013 | [4] -0.001 | [5] 0.083 | [7] 0.085 | [8] 0.027 | IRAK-1-4 Inhibitor I 0.028 | ibrutinib 0.024 | ralimetinib 0.026 | [10] 0.007 | [11] -0.027 | [12] 0 | [13] 0.01 | [14] -0.029 | [15] -0.01 | [16] -0.001

RBM4 (UniProt Q9BWF3)
inactive: erlotinib -0.031 | [1] 0.059 | [2] -0.008 | [3] 0.009 | [4] 0.008 | [5] -0.065 | [6] -0.008 | [7] 0.001 | [8] 0 | IRAK-1-4 Inhibitor I -0.003 | ibrutinib 0.006 | [9] 0.021 | ralimetinib 0.008 | [10] -0.014 | [11] 0.023 | [12] 0.028 | [13] 0.005 | [14] -0.154 | [15] 0.025 | [16] -0.004

SCML2 (UniProt Q9UQR0)
Chain of UniProt Q9UQR0 (Q9UQR0 whole entry, looked up): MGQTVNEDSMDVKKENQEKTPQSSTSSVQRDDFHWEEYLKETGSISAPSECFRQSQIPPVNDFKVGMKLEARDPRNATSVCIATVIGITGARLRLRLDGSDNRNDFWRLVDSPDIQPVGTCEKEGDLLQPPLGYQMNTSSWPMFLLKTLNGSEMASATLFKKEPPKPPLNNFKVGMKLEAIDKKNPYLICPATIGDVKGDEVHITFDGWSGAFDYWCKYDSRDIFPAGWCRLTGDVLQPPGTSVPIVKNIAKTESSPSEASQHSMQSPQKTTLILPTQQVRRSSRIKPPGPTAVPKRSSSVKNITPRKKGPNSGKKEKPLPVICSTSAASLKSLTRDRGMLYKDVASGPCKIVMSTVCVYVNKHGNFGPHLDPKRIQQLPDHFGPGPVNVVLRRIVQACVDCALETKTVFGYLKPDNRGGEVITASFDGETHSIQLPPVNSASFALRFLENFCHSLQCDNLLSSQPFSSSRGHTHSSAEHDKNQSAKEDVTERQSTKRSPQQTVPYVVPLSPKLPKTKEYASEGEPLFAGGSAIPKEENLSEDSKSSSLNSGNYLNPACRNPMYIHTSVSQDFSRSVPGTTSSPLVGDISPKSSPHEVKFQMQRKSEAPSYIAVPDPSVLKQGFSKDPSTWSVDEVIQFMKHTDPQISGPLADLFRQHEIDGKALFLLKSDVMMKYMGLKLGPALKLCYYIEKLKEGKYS
inactive: erlotinib 0.021 | [1] 0.038 | [2] 0.019 | [3] 0.068 | [4] -0.046 | [5] 0 | [6] -0.028 | [7] -0.003 | [8] 0.043 | IRAK-1-4 Inhibitor I -0.01 | ibrutinib -0.011 | [9] 0.028 | ralimetinib 0.004 | [10] 0.034 | [11] -0.011 | [12] 0.011 | [13] -0.012 | [14] -0.015 | [15] -0.006 | [16] 0.109

RPN2 (UniProt P04844)
inactive: erlotinib 0 | [1] 0.014 | [2] -0.055 | [3] 0.022 | [4] 0.021 | [5] 0 | [6] -0.049 | [7] -0.007 | [8] 0.006 | IRAK-1-4 Inhibitor I 0.007 | ibrutinib -0.008 | [9] 0.014 | ralimetinib -0.004 | [10] -0.035 | [11] -0.021 | [12] 0.008 | [13] 0.021 | [14] -0.011 | [15] -0.015 | [16] -0.017

RAP1B (UniProt P61224)
Chain of UniProt P61224 (P61224 whole entry, looked up): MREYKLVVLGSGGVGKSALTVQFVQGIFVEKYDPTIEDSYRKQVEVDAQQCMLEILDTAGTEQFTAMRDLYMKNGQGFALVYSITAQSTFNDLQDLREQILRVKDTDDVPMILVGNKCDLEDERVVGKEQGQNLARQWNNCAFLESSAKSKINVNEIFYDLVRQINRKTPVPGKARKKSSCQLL
inactive: erlotinib -0.017 | [1] -0.085 | [2] 0.024 | [3] 0.016 | [4] -0.031 | [5] 0.006 | [6] -0.014 | [7] -0.033 | [8] -0.004 | IRAK-1-4 Inhibitor I 0.014 | ibrutinib -0.024 | [9] -0.005 | ralimetinib 0.051 | [10] -0.03 | [11] -0.014 | [12] -0.01 | [13] 0.004 | [14] 0.008 | [15] -0.017 | [16] -0.008
